Reference: PubChem BioAssay AID1159580 (chemical genetic matrix, 2015)
In all, about 5,500 compounds went through this assay and about 2,000 (36%) were called active. About 18% were inconclusive and are not listed. No stated cut-off is given here; in the data, active means normalized growth mostly below about 0.91 (no sharp cut-off); inconclusive means no clear call, values can overlap the other calls; inactive means mostly above about 0.92. The list shows a part of the results.

Assay: chemical genetic growth profiling, strain panel (AID 1159580);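 further: tested at 20 µM; growth read once vehicle control cultures reached saturation at 30 °C; 1 = growth at the plate median or of vehicle wells; lower values mean less growth of the strain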
Conditions: growth OD

Measured: normalized growth

CCC(=O)Nc1ccc(Cl)c(Cl)c1
inactive: S. cerevisiae deletion strains, locus YJR043C, strain POL32, hits give low values 0.931 | S. cerevisiae deletion strains, locus YJR075W, strain HOC1, hits give low values 0.965 | S. cerevisiae deletion strains, locus YKL009W, strain mrt4, hits give low values 0.976 | S. cerevisiae deletion strains, locus YKL068W, hits give low values 0.999 | S. cerevisiae deletion strains, locus YKL085W, strain MDH1 (second series), hits give low values 0.999 | S. cerevisiae deletion strains, locus YKL085W, strain MDH1, hits give low values 0.999 | S. cerevisiae deletion strains, locus YKL160W, strain elf1, hits give low values 0.984 | S. cerevisiae deletion strains, locus YKL190W, strain CNB1, hits give low values 1 | S. cerevisiae deletion strains, locus YKR001C, strain vps1, hits give low values 0.973 | S. cerevisiae deletion strains, locus YKR026C, strain gcn3, hits give low values 1 | S. cerevisiae deletion strains, locus YKR091W, strain srl3, hits give low values 0.982 | S. cerevisiae deletion strains, locus YLL001W, strain dnm1, hits give low values 0.99 | S. cerevisiae deletion strains, locus YLL026W, hits give low values 0.989 | S. cerevisiae deletion strains, locus YLL041C, strain sdh2, hits give low values 0.996 | S. cerevisiae deletion strains, locus YLR027C, strain aat2, hits give low values 1 | S. cerevisiae deletion strains, locus YLR039C, strain RIC1, hits give low values 1.02 | S. cerevisiae deletion strains, locus YLR058C, strain SHM2, hits give low values 1 | S. cerevisiae deletion strains, locus YLR102C, strain apc9, hits give low values 1 | S. cerevisiae deletion strains, locus YLR221C, strain rsa3, hits give low values 0.986 | S. cerevisiae deletion strains, locus YLR258W, strain gsy2, hits give low values 0.996 | S. cerevisiae deletion strains, locus YLR262C, strain YPT6 (second series), hits give low values 1 | S. cerevisiae deletion strains, locus YLR262C, strain YPT6, hits give low values 0.978 | S. cerevisiae deletion strains, locus YLR268W, strain sec22, hits give low values 0.982 | S. cerevisiae deletion strains, locus YLR320W, strain mms22, hits give low values 0.969 | S. cerevisiae deletion strains, locus YLR330W, strain CHS5, hits give low values 0.995 | S. cerevisiae deletion strains, locus YLR342W, strain FKS1 (second series), hits give low values 0.981 | S. cerevisiae deletion strains, locus YLR342W, strain FKS1, hits give low values 0.973 | S. cerevisiae deletion strains, locus YLR357W, strain rsc2, hits give low values 0.952 | S. cerevisiae deletion strains, locus YLR370C, strain arc18, hits give low values 0.985 | S. cerevisiae deletion strains, locus YLR371W, strain rom2, hits give low values 1.01 | S. cerevisiae deletion strains, locus YLR384C, strain iki3, hits give low values 1.01 | S. cerevisiae deletion strains, locus YLR418C, strain cdc73, hits give low values 0.866 | S. cerevisiae deletion strains, locus YML016C, strain PPZ1, hits give low values 0.997 | S. cerevisiae deletion strains, locus YML032C, strain rad52, hits give low values 1 | S. cerevisiae deletion strains, locus YML120C, strain ndi1, hits give low values 1 | S. cerevisiae deletion strains, locus YML124C, strain tub3, hits give low values 1 | S. cerevisiae deletion strains, locus YMR058W, strain fet3, hits give low values 0.993 | S. cerevisiae deletion strains, locus YMR078C, strain ctf18, hits give low values 1 | S. cerevisiae deletion strains, locus YMR125W, strain sto1, hits give low values 0.98 | S. cerevisiae deletion strains, locus YMR129W, hits give low values 0.98 | S. cerevisiae deletion strains, locus YMR205C, strain PFK2, hits give low values 0.958 | S. cerevisiae deletion strains, locus YMR223W, strain ubp8, hits give low values 1 | S. cerevisiae deletion strains, locus YMR231W, strain pep5, hits give low values 0.997 | S. cerevisiae deletion strains, locus YMR263W, strain SAP30, hits give low values 0.986 | S. cerevisiae deletion strains, locus YMR307W, strain GAS1, hits give low values 0.843 | S. cerevisiae deletion strains, locus YNL067W, strain RPL9B, hits give low values 0.965 | S. cerevisiae deletion strains, locus YNL071W, strain lat1, hits give low values 0.987 | S. cerevisiae deletion strains, locus YNL128W, strain TEP1, hits give low values 0.988 | S. cerevisiae deletion strains, locus YNL153C, strain GIM3, hits give low values 0.988 | S. cerevisiae deletion strains, locus YNL209W, strain ssb2, hits give low values 0.988 | S. cerevisiae deletion strains, locus YNL233W, strain BNI4, hits give low values 0.976 | S. cerevisiae deletion strains, locus YNL248C, strain rpa49, hits give low values 0.991 | S. cerevisiae deletion strains, locus YNL250W, strain rad50, hits give low values 1.01 | S. cerevisiae deletion strains, locus YNL271C, strain bni1, hits give low values 1.01 | S. cerevisiae deletion strains, locus YNL298W, strain CLA4, hits give low values 0.995 | S. cerevisiae deletion strains, locus YNL307C, strain MCK1, hits give low values 0.992 | S. cerevisiae deletion strains, locus YNL322C, strain KRE1 (second series), hits give low values 0.987 | S. cerevisiae deletion strains, locus YNL322C, strain KRE1, hits give low values 0.995 | S. cerevisiae deletion strains, locus YNR049C, strain mso1, hits give low values 0.994 | S. cerevisiae deletion strains, locus YNR052C, strain pop2, hits give low values 1.02 | S. cerevisiae deletion strains, locus YOL006C, strain TOP1, hits give low values 0.885 | S. cerevisiae deletion strains, locus YOL012C, strain htz1 0.818 | S. cerevisiae deletion strains, locus YOL147C, strain pex11, hits give low values 0.999 | S. cerevisiae deletion strains, locus YOR001W, strain rrp6, hits give low values 0.994 | S. cerevisiae deletion strains, locus YOR061W, strain CKA2, hits give low values 0.997 | S. cerevisiae deletion strains, locus YOR069W, strain VPS5, hits give low values 1.01 | S. cerevisiae deletion strains, locus YOR070C, strain gyp1, hits give low values 0.998 | S. cerevisiae deletion strains, locus YOR080W, strain dia2, hits give low values 0.956 | S. cerevisiae deletion strains, locus YOR083W, strain WHI5, hits give low values 0.994 | S. cerevisiae deletion strains, locus YOR106W, strain vam3, hits give low values 0.988 | S. cerevisiae deletion strains, locus YOR136W, strain idh2, hits give low values 0.998 | S. cerevisiae deletion strains, locus YOR144C, strain elg1, hits give low values 0.995 | S. cerevisiae deletion strains, locus YOR184W, strain ser1, hits give low values 0.977 | S. cerevisiae deletion strains, locus YOR265W, strain rbl2, hits give low values 0.995 | S. cerevisiae deletion strains, locus YOR270C, strain vph1, hits give low values 0.992 | S. cerevisiae deletion strains, locus YOR290C, strain snf2, hits give low values 0.988 | S. cerevisiae deletion strains, locus YOR316C, strain cot1, hits give low values 1.01 | S. cerevisiae deletion strains, locus YPL051W, strain arl3, hits give low values 0.994 | S. cerevisiae deletion strains, locus YPL055C, strain LGE1, hits give low values 0.904 | S. cerevisiae deletion strains, locus YPL078C, strain atp4, hits give low values 0.988 | S. cerevisiae deletion strains, locus YPL106C, strain sse1, hits give low values 0.952 | S. cerevisiae deletion strains, locus YPL240C, strain hsp82, hits give low values 0.968 | S. cerevisiae deletion strains, locus YPL241C, strain CIN2, hits give low values 0.993 | S. cerevisiae deletion strains, locus YPR119W, strain clb2, hits give low values 1 | S. cerevisiae deletion strains, locus YPR141C, strain kar3, hits give low values 1.01 | S. cerevisiae deletion strains, locus YPR163C, strain tif3, hits give low values 0.997 | S. cerevisiae deletion strains, locus YPR167C, strain met16, hits give low values 1 | S. cerevisiae deletion strains, strain wtn01, hits give low values 1 | S. cerevisiae strains, strain wild type, hits give low values 0.994
